In the library only some 6.3% were active in any assay of this set; here they are far more common.
DPM-DC inhibit = S. pneumoniae DPM-DC inhibitors, primary screen, biochemical, PK/LDH-coupled NADH fluorescence; diphosphomevalonate decarboxylase (Streptococcus pneumoniae D39); purified DPM-DC; calls only at 10 µM; 65,000 tested, 0.49% active;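 active = the 320 compounds with the highest percent inhibition in the single-dose primary screen, excluding strongly autofluorescent ones, cut at about 32% in these data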;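 also: kinetic rate of NADH fluorescence loss reporting ADP formed by the decarboxylase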
PMK inhibit = S. pneumoniae PMK inhibitors, primary screen, biochemical, mevalonate pathway, pilot trial included; AID 539, 2006; 65,000 tested, 0.49% active; inhibition, % at 10 µM; phosphomevalonate kinase (Streptococcus pneumoniae D39); purified PMK, PK/LDH-coupled NADH absorbance 340 nm;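 active = top-ranked compounds by inhibition in the single 10 µM screen, taking a fixed number of the strongest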;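 also: 0% = full reaction with DMSO carrier and 100% = background rate without enzyme reaction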
Fluor 339 460 = intrinsic fluorescence of library compounds, ex339/em460 – biochemical, MLSMR library, data from DPM-DC assay, artefact control, profiling panel; compound autofluorescence, ex339/em460 nm, NADH buffer; hits give high values; 1 = no-compound wells, NADH background; fluorescence fold increase at 10 µM; 65,000 tested, 5.5% active; AID 709, 2007;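 active = at 10 µM, mean starting fluorescence two-fold or more over control wells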;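 also: signal is the first read of a kinetic run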
NADH enzymes = inhibitors of PK/LDH coupling enzymes, profiling panel, artefact control, biochemical, MLSMR library; coupled PK/LDH NADH assays, four targets; 65,000 tested, 0.02% active; IC50, µM (doses to about 10 µM), for the others: at the top dose inhibition;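 active = single-dose screening hits from any of four coupled enzyme assays that gave an IC50 when retested across doses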;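 also: the DPM-DC format reads NADH fluorescence rather than 340 nm absorbance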
MK inhibit = S. pneumoniae MK inhibitors, primary screen, biochemical, PK/LDH-coupled NADH absorbance; mevalonate kinase [Streptococcus pneumoniae D39]; purified MK, PK/LDH-coupled NADH absorbance 340 nm; inhibition, % at 10 µM; 65,000 tested, 0.48% active; AID 555, 2006;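 active = ranked among the strongest by inhibition in the single 10 µM screen, a fixed top-ranked set picked for dose follow-up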
Abs 340nm = compound light absorbance at 340 nm, profiling panel, artefact control, biochemical, MLSMR library, data from PS, PMK, MK assays; compound absorbance at 340 nm, fold over control; fold change at 10 µM; 65,000 tested, under 10 active;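 active = at 10 µM dose, initial 340 nm absorbance at least 2 fold that of control wells; inactive = change under 2 fold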;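 also: initial absorbance extrapolated from kinetic A340 decline of NADH oxidation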
* = called active by the depositor; i = inactive; x = not tested or not shown; + = active, no number.

SMILES	DPM-DC inhibit	PMK inhibit	Fluor 339 460	NADH enzymes	MK inhibit	Abs 340nm
Cc1ccc(CNc2ccc3c(c2)OCO3)c(C)c1	i	0	1.2	0%	0	1.1
Cc1ccccc1S(=O)(=O)Cc1ccc(C(=O)NCCCOC(C)C)o1	i	13	1.1	6%	6	0.98
O=S(=O)(NC(=NC1CCCC1)C(F)(F)F)c1ccccc1	i	22	1	7%	0	0.99
O=C1CC(c2ccc(F)cc2)Cc2nc(N3CCN(c4ccccc4)CC3)ncc21 (stereo not drawn)	i	2	1.2	2%	4	1
CC(C)Cc1nc(N2CCN(C(=O)C(C)C)CC2)c(C#N)c2c1CCC2	x	3	2.1*	15%	27	1
Cc1ccc2c(=O)c(CN(C)C3CCN(C)CC3)c(C)[nH]c2c1C	i	5	1.1	2%	2	1
COC(=O)c1cc2nc(-c3ccccc3)cc(C)n2n1	x	0	3.6*	7%	13	1
CCc1cc(=O)oc2cc(C)cc(O)c12	i	15	1.1	7%	6	1.1
Nc1ccc2nc3n(c(=O)c2c1)CCC3	x	12	2.1*	9%	6	1.1
CCN(CC)CCNC(=O)CCn1c(=S)[nH]c2cc3c(cc2c1=O)OCO3	i	7	1	2%	1	1
O=C(CCCN1CCC(O)(c2ccc(Cl)cc2)CC1)c1ccc(F)cc1	i	0	1	1%	8	1
Cc1cc(NCCCCO)n2c(nc3ccccc32)c1C#N	x	13	3.6*	10%	6	1.1
Oc1ccc(-c2nc3ccccn3c2NCc2ccc3c(c2)OCO3)cc1	x	17	3.7*	12%	6	1
COc1ccc(CNC(=O)c2ccc(NS(=O)(=O)c3c(C)noc3C)cc2)cc1	i	12	1.1	6%	6	1
CCCOc1ccc(C2C(=O)N(C3CCCCC3)CC(=O)N2CCCOCC)cc1OC (stereo not drawn)	i	26*	0.99	9%	0	0.98
Cc1ccc(OCCCN(C)C)c(Br)c1	i	13	1.1	19%	45*	1.1
COc1ccc(S(=O)(=O)N(C)CC(=O)NC2CC2)cc1	i	8	1.1	6%	6	1
CC1CCN(C2CC(=O)N(c3ccc(Br)cc3Br)C2=O)CC1 (stereo not drawn)	i	1	1.1	2%	4	1
Cc1ccccc1-c1nnc(-c2ccccc2)o1	i	8	1.1	10%	5	1
COc1ccc(-n2c(N)c(C(=O)NCC3CCCO3)c3nc4ccccc4nc32)c(OC)c1 (stereo not drawn)	x	5	3.9*	8%	11	1
COC(=O)c1[nH]c2cccc(OC)c2c1NC(=O)CCN1CCC(C(N)=O)CC1	i	15	2.9*	15%	7	1
CC(=O)Nc1ccc2nc(-c3ccccn3)[nH]c2c1	x	12	3.7*	8%	4	1.1
COC(=O)c1[nH]c2cccc(OC)c2c1NC(=O)CN1CC2(C)CC1CC(C)(C)C2 (stereo not drawn)	i	4	2*	6%	1	1
Clc1ccc(SCCn2ccnc2)cc1	i	0	1	4%	41*	0.99
COC(=O)c1ccc(-c2sc3nc(N4CCOCC4)c4c(c3c2N)CCCC4)o1	x	0	2.5*	1%	1	1
SMILES	DPM-DC inhibit	PMK inhibit	Fluor 339 460	NADH enzymes	MK inhibit	Abs 340nm
CCn1c2ccccc2c2cc(NC(=O)N3CCOCC3)ccc21	i	8	2.1*	10%	9	1.1
CCOc1ccc2nc(NC(NC(=O)CC)(C(=O)OC)C(F)(F)F)sc2c1 (stereo not drawn)	i	8	1	3%	0	1
COc1ccc(-c2cn3c(C)c(C(=O)NCc4ccc5c(c4)OCO5)sc3n2)cc1	i	24	1.1	8%	0	1
CCOc1ccccc1NC(=O)c1ccccc1-c1nc(-c2ccccc2OC)no1	i	20	1.1	8%	4	1
CCc1nc(NCC2CCCO2)c(C#N)c2c1COC(C)(C)C2 (stereo not drawn)	x	13	2.3*	7%	0	1
COc1cc(CCC(=O)N2CCN(S(=O)(=O)c3ccc(C)c(C)c3)CC2)cc(OC)c1OC	i	18	1	6%	0	0.99
O=C(O)c1ccccc1-c1ccccc1C(=O)NCc1ccco1	i	11	1.1	9%	15	1.1
CCN(CC)S(=O)(=O)c1cccc2cc(C(=O)O)c(O)cc12	i	12	2.1*	12%	9	1
CCn1c2ccccc2c2nnc(SCC(=O)Nc3cc(C)on3)nc21	i	19	0.97	8%	5	1.1
Nc1ccc2c(C(F)(F)F)cc(=O)oc2c1	x	17	3.7*	14%	11	1
CN(C)c1oc(-c2ccccc2Cl)nc1S(=O)(=O)c1ccccc1	i	0	1.1	7%	8	1.1
COc1cccc2c3c(c(C)nc12)CC(C)O3 (stereo not drawn)	x	3	3.7*	5%	6	1
COc1ccc(C)cc1NC(=O)CCC(=O)Nc1ccc2nc(N3CCN(C)CC3)cc(C)c2c1	i	8	2.5*	15%	8	1
COc1ccc(CN2CCN(c3cc(C)nc4c5c(C)cc(C)nc5nn34)CC2)cc1F	x	5	3.9*	8%	11	1
O=C(CCCOc1ccccc1)Nc1ccc2c(c1)OCCO2	i	4	1.1	3%	5	1
Nc1nc(-c2ccco2)c(-c2ccco2)s1	i	16	1.1	6%	1	1.1
COc1ccc(C(=O)CCC(=O)N2CCN(c3ccc(N4CCOCC4)nn3)CC2)cc1	x	0	2.1*	2%	4	1
CCOC(=O)C1=C(C)NC(C)=C(C(=O)OC)C1c1cccc(Cl)c1Cl (stereo not drawn)	i	6	1.4	3%	7	0.99
COc1ccc(-c2cc(C(F)(F)F)nc(SCC(=O)N3CCOCC3)n2)cc1OC	i	8	2.4*	14%	8	1.2
COc1ccc2c(c1)c(C(O)CN1CCN(Cc3ccc4c(c3)OCO4)CC1)c(C)n2C (stereo not drawn)	i	6	1.2	6%	11	1
CC(=O)Oc1cc(OC(C)=O)c2c(C)cc(=O)oc2c1	x	0	2.2*	0%	0	1.1
